Test results: PubChem BioAssay AID1159580 (chemical genetic matrix, 2015)
Where “and” joins values, the source holds several entries; their conditions need not be identical. Equal entries are not always repeated. The whole screen tested about 5,500 compounds, of which about 2,000 (36%) were called active. Another 18% or so got no clear call; they are omitted. No stated cut-off is given here; in the data, active means normalized growth mostly below about 0.91 (no sharp cut-off); inconclusive means no clear call, values can overlap the other calls; inactive means mostly above about 0.92. The list shows a part of the results.

Assay: chemical genetic growth profiling, strain panel (AID 1159580);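 further: tested at 20 µM; growth read once vehicle control cultures reached saturation at 30 °C; 1 = growth at the plate median or of vehicle wells; lower values mean less growth of the strain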
Conditions: S. cerevisiae deletion strains, growth OD

Measured: normalized growth

CC1=C(/C=C/C(C)=C/C=C/C(C)=C/C(=O)O)C(C)(C)CCC1
inactive: locus YAL013W, strain DEP1, hits give low values 0.993 and 1.03 | locus YAL021C, strain ccr4, hits give low values 1.01 | locus YAL026C, strain drs2, hits give low values 0.958 | locus YAL030W, strain snc1, hits give low values 0.996 | locus YAL040C, strain CLN3, hits give low values 1.03 | locus YBL061C, strain skt5, hits give low values 0.952 | locus YBR009C, strain hhf1, hits give low values 0.968 | locus YBR021W, strain FUR4, hits give low values 1.04 | locus YBR023C, strain chs3, hits give low values 0.959 | locus YBR171W, strain sec66, hits give low values 1 | locus YBR229C, strain ROT2, hits give low values 1.01 | locus YBR231C, strain swc5, hits give low values 0.996 | locus YBR279W, strain paf1, hits give low values 0.994 | locus YCL011C, strain gbp2, hits give low values 0.976 | locus YCL016C, strain dcc1, hits give low values 0.951 | locus YCL029C, strain bik1, hits give low values 1.02 | locus YCL061C, strain MRC1 (second series), hits give low values 1.01 | locus YCL061C, strain MRC1, hits give low values 0.969 | locus YCL069W, strain vba3, hits give low values 1 | locus YCR088W, strain abp1, hits give low values 0.993 | locus YDL005C, strain med2, hits give low values 0.998 | locus YDL035C, strain GPR1, hits give low values 0.998 | locus YDL040C, strain nat1, hits give low values 1 | locus YDL074C, strain BRE1, hits give low values 0.995 | locus YDL101C, strain DUN1, hits give low values 1.01 | locus YDL134C, strain PPH21, hits give low values 1.01 | locus YDL185W, strain tfp1, hits give low values 1.03 | locus YDL192W, strain arf1, hits give low values 1.03 | locus YDR001C, strain nth1, hits give low values 1 | locus YDR069C, strain doa4, hits give low values 0.979 | locus YDR101C, strain arx1, hits give low values 1.03 | locus YDR150W, strain NUM1, hits give low values 1.02 and 1.01 | locus YDR159W, strain sac3, hits give low values 0.928 | locus YDR162C, strain NBP2, hits give low values 1.01 | locus YDR195W, strain ref2 1.03 | locus YDR297W, strain sur2, hits give low values 0.991 | locus YDR318W, strain mcm21, hits give low values 1.01 | locus YDR334W, strain swr1, hits give low values 1.02 | locus YDR335W, strain msn5, hits give low values 0.962 | locus YDR363W, strain ESC2, hits give low values 0.994 | locus YDR388W, hits give low values 1.03 | locus YDR502C, strain sam2, hits give low values 1.03 | locus YEL003W, strain gim4, hits give low values 1.01 | locus YEL037C, strain rad23, hits give low values 1 | locus YEL061C, strain CIN8 (second series), hits give low values 1.01 | locus YEL061C, strain CIN8, hits give low values 1.01 | locus YER002W, strain NOP16, hits give low values 1.03 | locus YER015W, strain faa2, hits give low values 0.995 | locus YER016W, strain bim1, hits give low values 0.954 | locus YER110C, hits give low values 1.04 | locus YER111C, strain swi4, hits give low values 1 | locus YER155C, strain BEM2 (second series), hits give low values 0.953 | locus YER155C, strain BEM2, hits give low values 1.01 | locus YER167W, strain BCK2, hits give low values 1.01 | locus YFR010W, strain ubp6, hits give low values 0.99 | locus YGL078C, strain dbp3, hits give low values 1.03 | locus YGL086W, strain mad1, hits give low values 1.02 | locus YGL167C, strain pmr1, hits give low values 1.02 | locus YGL173C, strain kem1, hits give low values 0.97 | locus YGL227W, strain vid30, hits give low values 1.03 | locus YGL240W, strain doc1, hits give low values 0.992 | locus YGL248W, strain PDE1, hits give low values 1.01 | locus YGL253W, strain hxk2, hits give low values 0.99 | locus YGR078C, strain PAC10, hits give low values 0.996 | locus YGR135W, strain pre9, hits give low values 1.01 | locus YGR229C, strain SMI1, hits give low values 0.996 and 0.979 | locus YGR252W, strain gcn5, hits give low values 1.08 | locus YHR013C, strain ard1, hits give low values 0.942 | locus YHR027C, strain rpn1, hits give low values 0.975 | locus YHR030C, strain SLT2, hits give low values 1.01 and 0.982 | locus YHR079C, strain IRE1 (second series), hits give low values 1.01 | locus YHR079C, strain IRE1, hits give low values 1.01 | locus YHR094C, strain hxt1, hits give low values 1.03 | locus YHR129C, strain ARP1, hits give low values 1.01 | locus YHR142W, strain chs7, hits give low values 0.957 | locus YHR200W, strain rpn10, hits give low values 1.04 | locus YIL066C, strain RNR3, hits give low values 1 | locus YIL073C, strain SPO22, hits give low values 1.04 | locus YIL125W, strain kgd1, hits give low values 1.03 | locus YIR030C, strain dcg1, hits give low values 1.03 | locus YJL092W, strain hpr5, hits give low values 0.988 | locus YJL095W, strain BCK1 (second series), hits give low values 0.987 | locus YJL095W, strain BCK1, hits give low values 0.999 and 0.96 | locus YJL115W, strain asf1, hits give low values 1 | locus YJL129C, strain trk1, hits give low values 0.963 | locus YJL134W, strain LCB3, hits give low values 1.01 | locus YJL154C, strain vps35, hits give low values 1.02 | locus YJL164C, strain tpk1, hits give low values 0.971 | locus YJL166W, strain qcr8, hits give low values 0.987 | locus YJL168C, strain set2, hits give low values 1.04 | locus YJL187C, strain SWE1 (second series), hits give low values 1.01 | locus YJL187C, strain SWE1, hits give low values 0.989 | locus YJR043C, strain POL32, hits give low values 1.01 | locus YJR066W, strain TOR1, hits give low values 0.926
active: locus YDR137W, strain rgp1, hits give low values 0.824 | locus YDR392W, strain spt3, hits give low values 0.513
